Compound activity: PubChem BioAssay, several laboratories
Sampled rows, rich in hits. Any-hit rate of the full collection: about 3.3%.
C2C12 statin: suppressors of statin myotoxicity in C2C12 myotubes, primary screen, cell-based, single point, plate reader | rescue of ATP level, % at 7.49 µM | C2C12 myotubes + simvastatin, ATP luminescence, 48 h; scaled: DMSO 0, geranylgeraniol control 100 | actives 0.78% (n = 330,000) | AID 602340, 2012;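 active = mean ATP rescue above about 67%, or every replicate alone reaching that limit, limit read from the data, passing the limit was not always enough; inconclusive = no clear call, values can overlap the other calls; inactive = mean under the limit and some replicate under it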;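 note: myotubes were challenged with 10 µM simvastatin during compound exposure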
esBAF inh: Bmi1 luciferase reporter increase in mESCs, primary screen, esBAF inhibitor project, mouse ES cells, Bmi1 luciferase knock-in, single point; 24 h; 100% = twice the neutral-well signal; reporter increase, % at 12.5 µM; actives 2% (n = 350,000); AID 602393, 2012; in the data active = activation above about 40%; inconclusive = no clear call, values can overlap the other calls;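 note: 0% = median of the plate's neutral control wells and 100% = double that signal; a rise in the Bmi1 reporter signal indicates esBAF inhibition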
MITF TRPM1 HTS: activators of MITF-driven TRPM1 promoter reporter, primary screen, cell-based, SK-MEL-5, luciferase, single point | SK-MEL-5 TRPM1-promoter luciferase, 24 h; % of positive control, neutral wells = 0 | activation, % at 12.5 µM | actives 0.75% (n = 300,000);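 active = mean activation of at least 80% with every replicate also reaching 80%; inconclusive = mean reaches 80% but some replicate falls short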;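 note: 0% = neutral control wells and 100% = parthenolide positive control wells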
GAA850 FXN act: FXN promoter activators, primary screen, cell-based, luciferase luminescence, HEK293 lucGAA850; activation, % at 6 µM; actives 0.56% (n = 360,000); HEK293 lucGAA850 FXN promoter luciferase reporter, 24 h; percent of 10 µM SAHA response;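 active = activation above the average of all compounds screened plus 3 SD, cutoff fixed separately per campaign, cut at about 7.5% in these data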;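 note: 0% = DMSO wells and 100% = 10 µM SAHA wells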
Wnt bcat act: Wnt/beta-catenin pathway activators, primary screen, cell-based, plate reader, single point; activation, % at 9.35 µM; AID 743398, 2014; Wnt/beta-catenin reporter cell assay, activator; actives 1.2% (n = 300,000); in the data active = activation above about 30%, passing the limit was not always enough; inconclusive = no clear call, values can overlap the other calls;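 note: 0% = neutral control wells and 100% = positive control wells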
* marks the source's active call; other numbers are inactive results; ? = inconclusive; . = no result given.

SMILES	C2C12 statin	esBAF inh	MITF TRPM1 HTS	GAA850 FXN act	Wnt bcat act
O=C(Nc1nccs1)c1ccc(-c2ccccc2[N+](=O)[O-])o1	-6.1	86.2*	79.1	3.4	35.1*
Cc1cc(C[n+]2cc(Cl)ccc2N)c2ncccc2c1	-12.8	0.3	1.7	-0.9	-0.6
O=C(Nc1ccccc1)c1ccc2snnc2c1	.	.	11.1	1.4	13.0
CCOP(=O)(OCC)C(NC(=O)Nc1ccccc1)c1ccccc1 (stereo not given)	.	.	-3.0	0.8	-1.3
CCOC(=O)c1snc(C(=O)NC2CCCCC2)c1N	-12.1	59.7*	84.1*	4.7	19.9
Clc1cccc(CSc2ncn(-c3ccccc3)n2)c1	20.8	42.2*	54.7	5.2	2.3
C[C@@H]1CN([C@H](C)CO)C(=O)c2cccc(NC(=O)c3ccc(-c4nccs4)cc3)c2O[C@@H]1CN(C)CC1CC1	3.1	-4.7	.	.	.
COc1ccc(C(=O)N2CCc3ccc(NC(=O)c4ccccn4)cc3C2)cc1F	7.5	52.4*	45.4	1.3	14.2
Cc1ccccc1-c1cnc2c(c1)C(=O)N([C@@H](C)CO)C[C@H](C)[C@H](CN(C)Cc1cncnc1)O2	21.3	0.1	.	.	.
CCCC(=O)OCC(=O)Nc1ccc(N=Nc2ccccc2)cc1	.	.	64.2	4.8	50.8*
COc1ccc(CCNc2oc(-c3ccc(C)cc3)nc2C#N)cc1OC	-1.0	4.8	24.7	2.3	-0.1
COc1cccc(OC)c1C(=O)Nc1ccc2c3c(cccc13)CC2	16.1	4.1	23.3	0.4	.
C[C@H](CO)N1C[C@H](C)[C@H](CN(C)C(=O)CN(C)C)Oc2ncc(C#Cc3ccncc3)cc2C1=O	15.1	-4.2	.	.	.
O=C(COc1ccc(Br)cc1Cl)NC1CCCCC1	.	.	88.4*	4.2	23.3
C[C@@H]1CN([C@H](C)CO)C(=O)c2cc(NC(=O)Cc3ccccc3)ccc2O[C@@H](C)CCCCO[C@H]1CN(C)C(=O)NC1CCCCC1	.	12.0	.	.	.
Cc1noc(C)c1S(=O)(=O)N(C)C[C@H]1OCCCC[C@@H](C)Oc2ccc(NS(=O)(=O)c3ccc(Cl)cc3)cc2C(=O)N([C@@H](C)CO)C[C@@H]1C	.	6.9	.	.	.
COc1ccc(-c2cnc3c(c2)C(=O)N([C@@H](C)CO)C[C@H](C)[C@@H](CN(C)C(=O)CN(C)C)O3)cc1	5.8	4.4	.	.	.
C[C@@H]1CN([C@@H](C)CO)C(=O)c2cc(C#Cc3ccccc3F)cnc2O[C@H]1CN(C)C(=O)c1ccc2c(c1)OCO2	35.6	5.5	.	.	.
COc1ccc([C@@H](C)NC(=O)c2ccc3oc(C(C)C)nc3c2)cc1	7.8	64.4*	55.2	2.0	17.8
Cc1nc2cc3nc(C)sc3cc2s1	10.6	49.6*	?	4.0	.
COCC(=O)N(C)C[C@H]1Oc2cc(C#CC(C)(C)O)ccc2S(=O)(=O)N([C@H](C)CO)C[C@H]1C	1.0	2.8	.	.	.
C/C(=N\NC(=O)c1c[nH]c2ccccc12)c1ccco1	9.2	51.2*	18.8	4.9	-0.6
Nc1ccc(C#Cc2ccc3sc4ccccc4c(=O)c3c2)cc1	13.3	43.3*	66.0	1.0	18.3
O=C1N=C(N2CCCCC2)S/C1=C\c1ccc(Cl)cc1	9.9	29.3	.	2.6	1.7
CC(C)(C)c1ccc(C(=O)Nc2ccc(F)cc2)s1	.	.	90.9*	3.9	5.4
SMILES	C2C12 statin	esBAF inh	MITF TRPM1 HTS	GAA850 FXN act	Wnt bcat act
CC(C)(C)C1C/C(=C/c2ccccn2)C(=O)/C(=C/c2ccccn2)C1 (stereo not given)	116.4*	-86.4	-100.8	-16.9	.
CCOc1cc(/C=C2/COc3ccccc3C2=O)ccc1OCC(=O)N(C)C	.	.	11.3	1.6	-2.0
CCSc1nsc(NC(=O)Nc2ccc(F)cc2F)n1	-21.5	15.6	62.1	2.1	.
COc1ccc(C(=O)/C(=C/c2cccs2)c2nc3ccccc3o2)cc1	94.4*	21.1	7.0	-1.0	11.8
CC1=C(C(=O)Nc2ccccc2C)C(c2ccc(C)o2)N2C(=O)CSC2=N1 (stereo not given)	78.4*	0.4	-1.9	-0.9	0.5
CNC[C@@H]1OCCCC[C@H](C)Oc2ccc(NC(=O)Nc3ccccc3)cc2C(=O)N([C@H](C)CO)C[C@@H]1C	34.5	1.0	.	.	.
CCCOc1ccc2c3c(c(=O)oc2c1)CCCC3	-21.6	47.6*	32.2	2.8	.
COc1ccc(Nc2ncnc3c2c(C)c(C)n3CCO)cc1	-13.5	-10.5	70.3	4.2	41.1*
c1cc(-c2cccs2)nc(-c2cccs2)c1	.	.	37.9	0.1	-6.1
O=C(Nc1cccc(O)c1)c1cccc(S(=O)(=O)N2CCCCCC2)c1	-4.4	53.4*	31.5	0.5	6.8
NC(=S)Nc1nc2ccccc2[nH]c1=O	.	.	.	.	4.3
S=C(N=Nc1ccccc1)NNc1ccccc1	-5.0	63.3*	32.0	5.8	43.5*
O=C(Nc1ccc2oc(-c3ccccc3Cl)nc2c1)c1ncn[nH]1	1.0	?	64.3	3.5	26.9
COCCN1CCN(C(=O)c2cc(COc3ccc(Cl)cc3OC)on2)CC1	-5.5	?	79.2	6.9	35.7*
CC(OC(=O)/C=C/c1ccc2ccccc2n1)C(=O)N(C)c1ccccc1 (stereo not given)	-31.2	46.8*	-9.4	1.4	-26.1
COc1ccc([C@@H]2[C@@H]3C(=O)N(C(C)(C)C)C(=O)[C@@H]3[C@]3(Cc4ccc(Cl)cc4)C(=O)N(c4cccc(C)c4)C(=O)N23)cc1	5.7	-4.9	0.7	6.7	1.5
O=C(CSc1nnnn1C1CCCC1)c1ccc2c(c1)OCCO2	-3.8	81.2*	74.4	2.2	?
O=C(Nc1ccccc1)c1ccc(-c2ccccc2)s1	.	.	84.6*	4.2	5.4
C[C@H](CO)N1C[C@H](C)[C@@H](CN(C)C(=O)Nc2cccc3ccccc23)OCc2cnnn2CCCC1=O	10.8	-4.0	.	.	.
N/C(=N\OC(=O)c1cc(Cl)ccc1Cl)c1cccnc1	.	51.6*	.	3.8	.
CN1CCN(C(c2ccccn2)c2cc(Cl)c3cccnc3c2O)CC1 (stereo not given)	-2.2	4.8	-17.2	3.6	57.7*
Cc1ccc(N(Cc2ccccc2)C(=O)c2cccc(S(=O)(=O)N3CC(C)OC(C)C3)c2)cc1 (stereo not given)	10.3	63.8*	8.7	-1.0	-0.9
Cc1ccc(OCc2ccc(Br)cc2)c([N+](=O)[O-])n1	.	.	.	.	60.6*
O=C(COc1ccc(Br)cc1Br)NC1CCCC1	.	.	40.4	3.3	7.9
COC1CCN(C(=O)c2ccc3oc(C(C)C)nc3c2)CC1	17.0	7.9	9.7	1.4	2.2
CC1=CCn2c(=O)c3ccccc3c(=O)n2C1	125.3*	-6.5	-2.7	-0.1	0.9
O=C(NCc1cccs1)Nc1ccc2c(c1)OCO2	5.6	63.3*	.	1.9	.
Cc1cccc2c(N=NC(=O)C(C)n3cnc4ccccc4c3=O)c(O)[nH]c12 (stereo not given)	.	.	-11.8	1.3	-1.6
